Assay outcomes (PubChem BioAssay)
D1 antag: antagonists of human D1 dopamine receptor | HEK293 TREx D1 cells, calcium flux, dopamine EC80; active compounds read low | activity change, negative = inhibition, % at 10 µM | 360,000 tested, 3.2% active; in the data active means activity change below about -30%; further: on the % scale 0 is the no-effect control and ±100 the full control effect
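Antagonism measured as reduced calcium response to an EC80 dopamine addition following 180 s compound pre-read; cells were inducible HEK293 Trex D1 plated overnight at 30 C, read kinetically at 1 cycle/sec.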
ERG-DNA inh: inhibitors of human ERG Ets domain-DNA interaction. P11308. fluorescence polarization, His-ERG Ets domain / labelled DNA. Potency, µM (titrated, usually from 76.9 µM), without a hit: top-dose FP activity, negative = inhibition, usual class: inhibitors. 370,000 tested, 0.028% active. AID 624246; active means well fitted inhibition curve with a large enough effect in the polarisation, with a control signal flat; the % refers to the polarisation;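 further: polarization taken with two DNA probes labelled with fluorescein and Texas red; potency means the concentration at half of the fitted maximal effect; % of control where 0% means no effect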
Target sequence (P11308 whole entry, looked up, the tested form may be a part): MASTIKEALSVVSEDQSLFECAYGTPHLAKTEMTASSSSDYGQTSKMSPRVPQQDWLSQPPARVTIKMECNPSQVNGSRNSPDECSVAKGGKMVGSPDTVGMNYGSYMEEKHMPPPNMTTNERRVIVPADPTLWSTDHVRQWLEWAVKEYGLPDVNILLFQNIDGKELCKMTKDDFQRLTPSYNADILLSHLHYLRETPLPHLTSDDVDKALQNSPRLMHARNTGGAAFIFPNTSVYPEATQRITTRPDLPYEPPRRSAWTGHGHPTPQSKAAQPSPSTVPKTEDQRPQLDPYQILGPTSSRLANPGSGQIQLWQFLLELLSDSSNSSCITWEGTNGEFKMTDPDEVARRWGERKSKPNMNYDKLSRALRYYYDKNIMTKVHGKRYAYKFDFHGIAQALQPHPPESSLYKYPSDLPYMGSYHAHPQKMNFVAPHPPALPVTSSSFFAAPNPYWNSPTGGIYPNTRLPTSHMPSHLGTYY
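His-tagged ERG Ets domain (1 uM in the protein solution; 300mM KCl, 50mM Tris-HCl, 1mM EDTA, 1mM DTT, pH 7.5) received compound, then a probe mix of 5 nM fluorescein-DNA and 100nM Texas-615-DNA. Fluorescence polarization was read for both dyes.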
D1 potentiator: enhances dopamine response at the human D1 receptor; HEK293 TREx D1 cells, calcium flux, dopamine EC20 potentiation; potentiation, % at 10 µM; 360,000 tested, 0.036% active; AID 504651; in the data active means potentiation above about 30%; further: 0% is about no effect
D1 ag: agonists of human D1 dopamine receptor; 360,000 tested, 1% active; activation, % at 2 µM; P21728; HEK293 T-REx D1 cells, calcium flux, agonist mode; in the data active means activation above about 30%; further: 0% is about no effect
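Inducible HEK293 T-REx D1 cells, force-coupled to calcium signalling, were plated at 4000 cells/well with tetracycline and held overnight at 30 C. After no-wash calcium dye loading, compound-evoked calcium rise over 180 s flagged agonists.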
DRD3 antagonist: blocks the human D3 dopamine receptor. P35462. max response, negative = inhibition, %. 360,000 tested, 2.5% active. D3R cells, DiscoveRx beta-arrestin luminescence, antagonist mode; active compounds read low; in the data active means max response below about -50%; further: on the % scale 0 is the no-effect control and ±100 the full control effect
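Cells expressing the human receptor were seeded at 1500 cells/well, incubated overnight at 37 degrees C in 5% CO2, then exposed to library compounds with dopamine controls for 90 minutes at 37 degrees C before luminescent detection.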
DRD3 agonist: D3 dopamine receptor (human) agonism; D3R DiscoveRx beta-arrestin cells, luminescence, 90 min; AID 652048; max activation, %; 410,000 tested, 0.58% active; P35462; in the data active means max activation above about 30%; further: 0% is about no effect
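Agonist-mode cell screen: cells plated at 1500/well and incubated overnight at 37 °C, then exposed to library compounds for 90 min at 37 °C. Detection reagent was added for 30–60 min at room temperature, and luminescence was read.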
Starred values were filed as active, the others as inactive; ? = inconclusive; . = no result shown. Rows were chosen to be rich in hits. Some 6.1% of all compounds tested hit in one or more screens of this group.

SMILES | D1 antag | ERG-DNA inh | D1 potentiator | D1 ag | DRD3 antagonist | DRD3 agonist
O=C(CN1CCc2ccccc2C1)Nc1ccc(F)cc1 | 3 | 7% | 1 | 3 | -10 | -17
CCCN1CCC(=O)N([C@H](CSc2ccc(OC)cc2)c2ccccc2)CC1 | 8 | 3% | -4 | 3 | -15 | -35
CCn1nc(NC(=O)COC)c2cc3cccc(C)c3nc21 | -81* | -2% | -4 | 3 | 15 | 4
N#Cc1cc(N)c(Nc2ccccc2)cc1C#N | -41* | 4% | -11 | 10 | ? | -11
Oc1ccc(-c2nccc(-c3cccs3)n2)cc1 | . | -13% | . | . | -11 | -4
CCc1nc(SCc2ccc(F)cc2)n[nH]1 | -6 | 5% | -1 | 1 | -15 | 7
C=C(C)c1cccc(C(C)(C)NC(=O)N2CCCC2)c1 | 3 | -6% | 1 | 0 | 0 | -11
CS(=O)(=O)N(CC(=O)N1CCCC1)c1cc(Cl)c(Cl)cc1Cl | -14 | -5% | -7 | 39* | -8 | 19
COc1ccccc1CNCC(=O)NCc1ccc(C)cc1 | 4 | 0% | -4 | 4 | -87* | -20
CCOC(=O)c1c(C)[nH]c(C)c1S(=O)(=O)N1CCC(C(=O)Nc2ccccc2CC)CC1 | -37* | 0% | 3 | 0 | . | -2
COC(=O)COc1cccc(NS(=O)(=O)c2ccc(NC(C)=O)cc2)c1 | 3 | . | -3 | 2 | -64* | -6
CCCn1c(SCC(=O)Nc2cc(S(=O)(=O)N3CCCCC3)ccc2C)n[nH]c1=O | 9 | 14% | 0 | 0 | -2 | 3
Cc1ccccc1OCC(=O)OCc1cc(=O)n2ccsc2n1 | -1 | -1% | 0 | 4 | . | 0
O=C(Nc1ccc(N2CCN(C(=O)c3ccco3)CC2)cc1)c1ccc(Br)cc1 | -32* | 2% | -11 | 0 | 15 | 12
COc1ccccc1N1CCN(CCCNC(=O)Nc2ccccc2C)CC1 | -42* | 3% | -8 | 2 | -27 | -16
O=[N+]([O-])c1ccc(O)c(/C=N/n2cnc3ccccc32)c1 | -6 | 11% | -3 | 26 | -15 | 0
Cc1cccc(N(C2C=CS(=O)(=O)C2)S(=O)(=O)c2ccccc2)c1 (stereo unspecified) | -60* | -3% | -5 | 0 | -5 | -6
CC1=C(c2ccc(C(C)C)cc2)S(=O)(=O)N=C1N1CCC(C(=O)Nc2ccc(C)cc2)CC1 | 47 | 2% | 1 | 5 | . | 6
CC(C)c1nc2ccccc2n1CC(O)COC1CCCCC1 (stereo unspecified) | -7 | 24% | -1 | 1 | -8 | 5
O=C(CCSc1nc(-c2ccco2)cc(C(F)(F)F)n1)N1CCN(c2ccccc2)CC1 | -16 | -5% | -5 | 4 | 41 | 11
O=C(c1ccccc1)N1CCN(CC(O)COC2CCCCC2)CC1 (stereo unspecified) | -10 | . | -2 | 1 | ? | -7
CCOC(=O)C(=Cc1ccc(-n2ccnc2)cc1)C(=O)OCC | -11 | 2% | -3 | 5 | -56* | -2
Cc1ccc(C(C)C)c(OCCCN2C(=O)NC(C)(C)C2=O)c1 | 5 | 6% | -2 | 0 | -4 | 0
COc1ccc(OCCN2CCC(C(=O)NC(c3ccc(F)cc3)c3ccc4ccccc4n3)CC2)cc1 (stereo unspecified) | . | . | . | . | -70* | -24
COc1ccc(-c2nn(-c3ccccc3)cc2C(=O)NC(=S)N2CCOCC2)cc1OC | -39* | 7% | 1 | 0 | 3 | 7
SMILES | D1 antag | ERG-DNA inh | D1 potentiator | D1 ag | DRD3 antagonist | DRD3 agonist
O=C(O)c1cccc(-c2ccc(/C=c3/sc4nc5ccccc5n4c3=O)o2)c1 | -18 | -4% | -10 | 39* | 13 | 1
Cc1c(C(=O)N2CCN(C)CC2)oc2ccc(S(=O)(=O)N3CCOCC3)cc12 | 17 | 4% | 4 | 0 | -10 | 2
CCCOc1ccc2oc(=O)c3c(c2c1)CCCN3C(=O)CN1CCc2ccccc2C1 | 21 | 3% | -4 | 9 | -27 | -6
NNC(=O)c1ccc(CSc2nc3ccccc3[nH]2)cc1 | -10 | 0% | -4 | 1 | -56* | -7
CCOc1ccc2nc(N3CCC(C(=O)NC4CCCCC4)CC3)sc2c1 | -3 | 16% | 0 | 9 | 26 | 6
Cc1onc(-c2c(F)cccc2Cl)c1C(=O)NC(C)c1ccccc1 (stereo unspecified) | -26 | 2% | 5 | 1 | -2 | 3
CC1CCC(NC(=O)CN2CCC(n3nnc4cc(F)ccc43)CC2)CC1 (stereo unspecified) | 5 | 0% | 1 | 0 | -67* | 0
O=C(Cn1c2[n+](c3ccc(C(F)(F)F)cc31)CCCCC2)Nc1ccccc1 | -8 | 0% | 15 | 3 | -51* | -33
CC(=O)c1ccc(NC(=O)C2CC(=O)N(Cc3ccccc3)C2)cc1 (stereo unspecified) | . | -6% | 0 | -1 | 5 | -1
Oc1ccc(Cl)cc1C=Nc1ccccc1Br | -16 | -5% | -8 | 1 | 0 | -4
Cc1cccnc1C(NC(=O)C1CCN(Cc2ccc(Cl)cc2)CC1)c1ccccc1 (stereo unspecified) | . | . | . | . | -102* | -29
Cc1ccc(NCc2nnc(SCC(N)=O)o2)c(C)c1 | -9 | 6% | -1 | 2 | 2 | -2
OCC[C@@H]1C[C@H](O)[C@@H](O)[C@@]2(OCc3cc(C(F)(F)F)ccc32)O1 | . | . | . | . | 6 | -2
CCc1ccc(N(CC)C(=O)c2cn(C)c(=O)c3cc(OC)c(OC)cc23)cc1 | 8 | 3% | 0 | 5 | . | -14
CC1(C(=O)NS(=O)(=O)c2cccc(F)c2)CCN1C(=O)CC1CCCCC1 (stereo unspecified) | . | . | . | . | 14 | 30*
Cc1ccc(N2CC(C(=O)NCC3CCCO3)CC2=O)cc1Cl (stereo unspecified) | 4 | 0% | -6 | 2 | 19 | -1
Cc1ccc(CC(=O)Nc2ncc([N+](=O)[O-])s2)cc1 | -39* | -10% | -7 | 12 | -8 | -1
CCc1ccc(NC(=O)CSc2ccc(-c3cccs3)nn2)cc1 | 3 | 1% | -2 | 0 | . | -1
O=C(N/N=C/c1cn(CCOc2ccccc2)c2ccccc12)c1ccncc1 | -34* | -11% | -5 | 3 | 12 | 1
CC(C)(C)C(=O)NC(=S)NNC(=O)c1ccc(Cl)cc1Cl | 111 | -7% | 8 | 397* | -8 | 6
CCCCN1C(=O)C(CC(=O)NCc2cccs2)CC(C(=O)N(C(C)C)C(C)C)=C1C (stereo unspecified) | . | . | . | . | 18 | -3
Cc1cccc(N2C(=O)CSC23C(=O)N(CC(=O)Nc2cccc(Cl)c2)c2ccccc23)c1 (stereo unspecified) | -13 | -4% | -9 | 11 | . | 32*
COCCCNC(=O)Cn1ccc(N)nc1=O | 3 | 11% | 0 | 2 | 14 | 38*
CCOC(=O)CCS(=O)(=O)c1nc(-c2ccccc2)cc(C(F)(F)F)n1 | -18 | 0% | -3 | 0 | -51* | -21
CCCOc1ccc(OC(=O)c2ccc(Br)o2)cc1 | -43* | 4% | -8 | 94* | -17 | 3
